An excerpt weighted towards active compounds, which were near 2.4% of everything screened.
Yeast superoxide = lowers age-related superoxide in aged yeast cells | actives 0.18% (n = 330,000) | S. cerevisiae aged cells, superoxide DHE fluorescence; stronger effect = lower value | superoxide response (% of plate mean), % at 10 µM | AID 2690;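 active = superoxide response under a set limit, about three screen SD below normal, cut at about 65% in these data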;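 note: yeast aged for seven days with compound at 30 °C before DHE staining; 100% = average MFI of all compound-treated wells on the plate with controls excluded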
PfGluPho inh = PfG6PD (Plasmodium falciparum) enzyme inhibition. actives 0.78% (n = 350,000). PfGluPho enzyme, NADPH resazurin-diaphorase fluorescence. inhibition, % at 20 µM. AID 504690;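 active = inhibition reaching at least a set limit at 20 µM in the primary screen, cut at about 59% in these data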;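 note: 0% = DMSO wells with substrate and 100% = DMSO wells lacking glucose-6-phosphate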
A3G deaminase = APOBEC3G (human) deaminase inhibition. Q9HC16. inhibition, % at 20 µM. recombinant A3G, ssDNA deamination FAM/TAMRA fluorescence. actives 0.28% (n = 330,000). AID 493012;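 active = inhibition of at least 40% at 20 µM, with no more than 30% in the related APOBEC3A deaminase screen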;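 note: plate controls were DMSO wells with A3G for no effect and wells lacking A3G enzyme for full effect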
Target sequence (Q9HC16 whole entry, looked up): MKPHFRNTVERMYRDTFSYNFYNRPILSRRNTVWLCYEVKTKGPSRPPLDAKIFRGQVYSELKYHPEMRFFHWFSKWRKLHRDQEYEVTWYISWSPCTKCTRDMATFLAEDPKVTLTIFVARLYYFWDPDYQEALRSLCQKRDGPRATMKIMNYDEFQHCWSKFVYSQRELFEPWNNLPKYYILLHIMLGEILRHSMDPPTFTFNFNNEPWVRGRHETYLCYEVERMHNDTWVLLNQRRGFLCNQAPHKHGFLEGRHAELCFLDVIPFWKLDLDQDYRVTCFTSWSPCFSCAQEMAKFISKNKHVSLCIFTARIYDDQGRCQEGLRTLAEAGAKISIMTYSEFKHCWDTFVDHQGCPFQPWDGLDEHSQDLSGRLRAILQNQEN
M18AAP inhibitor = PfM18AAP enzyme inhibition; recombinant PfM18AAP, H-Glu-NHMec fluorogenic cleavage; inhibition, % at 7.35 µM; actives 1.2% (n = 290,000); AID 1822;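 active = inhibition above the campaign mean inhibition over all tested compounds plus 3 SD, cut at about 28% in these data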;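 note: 0% = plate median of test compound wells and 100% = 2 mM ZnCl2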
APOBEC3A inh = human APOBEC3A DNA deaminase inhibition; P31941; recombinant A3A, FAM/TAMRA ssDNA deamination fluorescence; inhibition, % at 20 µM; actives 0.41% (n = 330,000); AID 493011;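 active = at least 40% inhibition at 20 µM here, with at most 30% in a related deaminase screen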;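 note: plate controls were A3A with DMSO for no effect and wells lacking A3A enzyme for full effect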
Superoxide pick = confirmation of caloric restriction mimetics inhibiting yeast age-related superoxide. actives 1% (n = 850). shares compounds with Yeast superoxide. AID 434994. S. cerevisiae aging, superoxide DHE fluorescence; stronger effect = lower value. superoxide response (% of plate), % at 10 µM;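 active = superoxide signal below 65% of the plate average of sample wells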;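 note: cells aged with compound for 7 days at 30 degrees C before staining; 100% equals mean DHE fluorescence of all compound wells on the plate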
DHE counter = DHE fluorescence interference, counter-screen artifact; fluorescence response, % at 10 µM; shares compounds with Yeast superoxide; 850 tested, under 10 active; S. cerevisiae BY4741, flow cytometry; stronger effect = lower value;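 active = fluorescence response below 15%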;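 note: percent of the mean fluorescence averaged over all compound wells on the plate; lower means stronger quenching of DHE signal or ROS scavenging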
* = called active by the depositor; . = no result given.

SMILES | Yeast superoxide | PfGluPho inh | A3G deaminase | M18AAP inhibitor | APOBEC3A inh | Superoxide pick | DHE counter
O=C(c1ccccc1)C(CN1CCCC1)c1ccccc1 (stereo not given) | 89.7 | -5.8 | . | -0.3 | . | . | .
N#CC(Br)Br | 74.7 | 6.9 | -4.3 | . | 1.4 | . | .
C[C@]12CC[C@H](N)CC1=CCC1C2CC[C@@]2(C)C1CC[C@@H]2O (stereo not given in full) | 123.2 | -19.6 | -5.1 | . | 2.3 | . | .
CC(C)(C)c1cc(OC(=O)Cc2ccccc2)ccc1O | 104.1 | 8.0 | -4.9 | 6.7 | -4.3 | . | .
Cc1ccc[n+](CC(O)Cn2c3ccccc3c3ccccc32)c1 (stereo not given) | 52.3* | -14.1 | -5.1 | 0.7 | -4.6 | 92.0 | 90.7
C[C@]12CCC3C(CC[C@H]4C[C@@H](O)CC[C@]34C)C1C[C@@H](Br)[C@H]2O (stereo not given in full) | 77.0 | . | -5.8 | . | -1.8 | 104.0 | 112.5
COc1ccc(CCNCc2c(OC)ccc3ccccc23)cc1 | 102.0 | -18.0 | -0.8 | 1.5 | 0.6 | . | .
CNc1ccc2nc3ccccc3[n+](C)c2c1 | 61.9* | -11.9 | 13.5 | -9.2 | 12.1 | 61.6* | 110.3
Brc1ccc2[nH]cc(C=NN3CCCCCC3)c2c1 | . | 19.0 | . | . | . | . | .
OCC(Br)CBr (stereo not given) | 96.6 | 20.6 | -10.5 | . | -1.9 | . | .
COc1ccc(CN2C(=O)NC(=O)/C(=C/c3ccc([N+](=O)[O-])o3)C2=O)cc1 | . | . | . | 4.9 | . | . | .
C[C@]12CCC3C(CC[C@H]4C[C@@H](O)CC[C@]34C)C1[C@H]1CN=N[C@H]1[C@@H]2O (stereo not given in full) | 107.8 | -13.9 | 8.6 | . | 16.7 | 133.8 | 120.4
COc1ccc(OC)c(N2C(=O)/C(=C/c3ccco3)C(=O)NC2=S)c1 | 101.1 | 18.9 | 87.8 | -41.6 | 99.3 | . | .
CC1=CC2OC3CC4OC(=O)C=CC=CC(C(C)O)OCC(O)C5(C)OC5C(=O)OCC2(CC1O)C4(C)C31CO1 (stereo not given) | . | -3.9 | . | . | . | . | .
C[C@]12CCC3C(CC[C@H]4C[C@@H](O)CC[C@]34C)C1CCC2=O (stereo not given in full) | 62.7* | -1.4 | -2.8 | . | 1.7 | 90.0 | 102.8
CC12CCC3C(CCCC4CC(=O)CCC43C)C1CCC2O (stereo not given) | . | -2.1 | . | . | . | . | .
COc1ccc2c(c1)c(C(=O)O)c(C)n2CC(C)C | 92.2 | -14.8 | -1.8 | -8.4 | -4.7 | . | .
CC(C)(C)c1ccc(C(=O)C2CCCN(C3CCC3)C2)cc1 (stereo not given) | 64.7* | 8.1 | -5.9 | -0.1 | 2.0 | 121.3 | 118.7
C[C@]12CCC3C(C[C@@H](O)[C@H]4C[C@@H](O)CC[C@]34C)C1CC[C@@H]2O (stereo not given in full) | 103.9 | -7.9 | -3.6 | . | 2.4 | 95.5 | 95.0
C[C@]12CCC3C(CC[C@H]4C[C@@H](O)CC[C@]34C)C1CC[C@@H]2OC(=O)[C@H](N)CCCCN (stereo not given in full) | 81.8 | 1.4 | -7.7 | . | 1.4 | 72.8 | 98.3
COc1ccc(-n2c(O)c(C(C)=NCC3CCCO3)c(=O)[nH]c2=O)cc1 (stereo not given) | 55.8* | -9.7 | -2.6 | -8.2 | 0.4 | 107.1 | 126.2
C[C@]12CCC3C(CC[C@@H]4[C@H]5O[C@H]5CC[C@]34C)C1CC[C@@H]2O (stereo not given in full) | . | -24.5 | . | . | . | 77.7 | 92.6
CC12CCC3C(CCC4CC(=O)C(C(O)C(F)(F)F)CC43C)C1CCC2O (stereo not given) | . | -0.5 | . | . | . | 101.2 | 115.5
CN(C)CCSC1c2ccccc2CSc2ccccc21 (stereo not given) | 104.0 | 22.1 | -10.1 | . | -4.8 | . | .
C[C@]12CCC(=O)C[C@H]1CC[C@@H]1[C@@H]2CC[C@]2(C)[C@@H](O)CC[C@@H]12 | 73.3 | . | 20.9 | . | 5.0 | 99.0 | 117.8
